Test results taken from PubChem BioAssay (NCATS).
Inconclusive results are not listed. Active and inactive are the calls of the source. Unless noted, calls follow the shape of the dose curve; as a rule, active = well fitted curve in the direction sought with a large enough effect; inconclusive = small, poorly fitted or top-dose-only effect, or another doubt; inactive = no such curve, though single readings can be large; an effect the other way counts as inactive or inconclusive.

What was measured:
[1] = biological target: Peptidyl-prolyl cis-trans isomerase NIMA-interacting 1 (Homo sapiens) (UniProt Q13526); assay: qHTS Validation Assay to Find Inhibitors of Pin1 (AID 504536; active = well fitted inhibition curve with a large enough effect in the polarisation, with a control signal flat, not every such curve was filed as active; the % refers to the polarisation; also: potency is read from the fitted curve at half-maximal effect)
Chain of Peptidyl-prolyl cis-trans isomerase NIMA-interacting 1 (Homo sapiens) (Q13526 whole entry, looked up): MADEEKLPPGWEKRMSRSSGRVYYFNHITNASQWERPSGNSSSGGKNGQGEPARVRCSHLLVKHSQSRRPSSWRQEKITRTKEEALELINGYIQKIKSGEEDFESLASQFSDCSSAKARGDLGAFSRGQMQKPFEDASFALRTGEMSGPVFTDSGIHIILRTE
Summary of the method: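 Fluorescence polarization competition: compounds (titration) displace HiFluor-488-labeled Pin1-1b peptide from Pin1 (0.3 uM final) in pH 7.5 HEPES buffer with DTT, 10 min at room temperature; %Activity normalized to no-enzyme wells, curves fitted.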

[2] = biological target: phosphoglycerate mutase (Leishmania major) (UniProt Q4Q090); assay: qHTS Validation Assay to Find Inhibitors of Phosphoglycerate Mutase (AID 504548);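 also: end-point luminescence from Kinase-GloPlus after the PGAM reaction; series mostly up to about 58 µM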
Chain of phosphoglycerate mutase (Leishmania major) (Q4Q090 1-553): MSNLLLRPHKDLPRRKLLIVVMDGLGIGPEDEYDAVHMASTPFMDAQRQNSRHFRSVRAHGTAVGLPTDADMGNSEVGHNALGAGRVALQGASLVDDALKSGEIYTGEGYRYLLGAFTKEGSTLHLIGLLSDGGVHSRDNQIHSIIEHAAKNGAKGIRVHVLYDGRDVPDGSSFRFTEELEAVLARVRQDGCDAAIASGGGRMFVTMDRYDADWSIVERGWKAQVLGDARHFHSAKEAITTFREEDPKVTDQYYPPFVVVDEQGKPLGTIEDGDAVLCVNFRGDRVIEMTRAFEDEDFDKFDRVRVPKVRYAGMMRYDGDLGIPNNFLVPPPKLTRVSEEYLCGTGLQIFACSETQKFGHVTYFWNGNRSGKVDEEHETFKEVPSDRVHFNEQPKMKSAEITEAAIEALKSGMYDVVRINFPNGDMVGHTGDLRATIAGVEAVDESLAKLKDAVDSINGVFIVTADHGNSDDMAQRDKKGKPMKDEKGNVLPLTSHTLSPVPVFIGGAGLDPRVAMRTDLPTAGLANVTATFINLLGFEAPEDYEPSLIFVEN
Summary of the method: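 L. major PGAM (1.25nM final) was added to substrate buffer and pinned compound, incubated 45 minutes at room temperature, then Kinase-GloPlus added; luminescence read after 10 minutes. Buffer: 100 mM TEA pH 7.6, 5 mM MgCl2, 0.01% Tween-20.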

[3] = biological target: Ubiquitin carboxyl-terminal hydrolase 1 (Homo sapiens) (UniProt O94782); assay: Inhibitors of USP1/UAF1: Pilot qHTS (AID 504865);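 also: rhodamine fluorescence freed from ubiquitin-rhodamine substrate followed over time; top concentration of the series differs between compounds; nearly all actives have a fitted effect of over 35% in size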
Chain of Ubiquitin carboxyl-terminal hydrolase 1 (Homo sapiens) (O94782 whole entry, looked up): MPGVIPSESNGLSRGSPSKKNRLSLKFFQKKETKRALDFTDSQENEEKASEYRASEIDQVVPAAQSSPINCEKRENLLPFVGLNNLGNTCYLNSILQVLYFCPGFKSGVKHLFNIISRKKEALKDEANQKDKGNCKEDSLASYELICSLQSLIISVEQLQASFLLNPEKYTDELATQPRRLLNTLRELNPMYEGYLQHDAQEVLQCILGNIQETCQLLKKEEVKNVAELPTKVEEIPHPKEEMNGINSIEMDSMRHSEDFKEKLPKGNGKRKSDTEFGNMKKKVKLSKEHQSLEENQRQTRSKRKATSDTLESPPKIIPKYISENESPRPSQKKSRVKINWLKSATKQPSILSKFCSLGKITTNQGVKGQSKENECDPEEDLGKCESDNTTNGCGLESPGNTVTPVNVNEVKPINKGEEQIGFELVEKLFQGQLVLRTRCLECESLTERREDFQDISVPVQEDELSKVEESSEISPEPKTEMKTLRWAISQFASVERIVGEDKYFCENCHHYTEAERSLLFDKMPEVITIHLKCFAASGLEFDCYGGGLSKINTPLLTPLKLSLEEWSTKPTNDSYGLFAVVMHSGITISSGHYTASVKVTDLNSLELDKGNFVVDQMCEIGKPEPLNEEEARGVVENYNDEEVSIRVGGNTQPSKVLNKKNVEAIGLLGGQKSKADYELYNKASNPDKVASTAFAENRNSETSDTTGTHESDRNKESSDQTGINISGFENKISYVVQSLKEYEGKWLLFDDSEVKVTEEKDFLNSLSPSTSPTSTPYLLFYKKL
Summary of the method: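 Kinetic fluorescence assay: 1nM USP1/UAF1, 15 min compound preincubation, then 150nM Ub-Rho; 480/540 nm.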

[4] = biological target: Phosphoglycerate kinase, glycosomal (Trypanosoma brucei brucei) (UniProt P07378); assay: qHTS Validation Assay to Find Inhibitors of Phosphoglycerate Kinase (AID 504547); also: potency is read from the fitted curve at half-maximal effect
Chain of Phosphoglycerate kinase, glycosomal (Trypanosoma brucei brucei) (P07378 whole entry, looked up): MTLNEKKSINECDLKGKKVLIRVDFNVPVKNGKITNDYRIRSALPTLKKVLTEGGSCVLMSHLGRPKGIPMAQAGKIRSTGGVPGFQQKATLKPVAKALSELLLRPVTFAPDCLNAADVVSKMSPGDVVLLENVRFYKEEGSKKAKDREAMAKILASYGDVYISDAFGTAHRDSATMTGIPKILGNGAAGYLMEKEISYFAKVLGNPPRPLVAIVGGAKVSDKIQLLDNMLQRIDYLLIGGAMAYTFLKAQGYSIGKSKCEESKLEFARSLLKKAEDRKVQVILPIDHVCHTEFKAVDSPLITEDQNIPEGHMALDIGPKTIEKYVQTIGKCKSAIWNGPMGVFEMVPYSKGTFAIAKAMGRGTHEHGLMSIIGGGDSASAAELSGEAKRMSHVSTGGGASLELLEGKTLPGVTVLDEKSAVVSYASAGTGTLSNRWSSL
Summary of the method: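 PGK activity was coupled to GAPDH (100nM final), which generates the unstable substrate 1,3-bisphosphoglycerate in-well. Reactions ran 60 minutes at room temperature in 100mM TEA pH 7.6, 5mM MgCl2, 0.01% Tween-20, then Kinase-Glo Plus luminescence was read.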

[5] = qHTS for Inhibitors of ATXN expression: Validation (AID 588378); also: nearly all actives have a fitted effect of over 75% in size; also: potency is read from the fitted curve at half-maximal effect
Summary of the method: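 Validation of ATXN2 expression inhibitors uses a cell-based luciferase fusion reporter in HEK293 cells, with 24 h compound exposure and paired viability (fluorescence) and reporter (luminescence) end-point reads.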

[6] = qHTS for Inhibitors of ATXN expression: Validation of Cytotoxic Assay (AID 588349)
Summary of the method: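 HEK293 cells treated with titrated compound for 72 hr at 37 degrees C; viability read as intracellular ATP by CellTiter Glo luminescence.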

[7] = biological target: Estrogen receptor (Homo sapiens) (UniProt P03372); assay: qHTS assay for small molecule agonists of estrogen receptor alpha signaling (AID 588514; calls by dose curve; also: nearly all actives have a fitted effect of over 70% in size)
Chain of Estrogen receptor (Homo sapiens) (P03372 whole entry, looked up): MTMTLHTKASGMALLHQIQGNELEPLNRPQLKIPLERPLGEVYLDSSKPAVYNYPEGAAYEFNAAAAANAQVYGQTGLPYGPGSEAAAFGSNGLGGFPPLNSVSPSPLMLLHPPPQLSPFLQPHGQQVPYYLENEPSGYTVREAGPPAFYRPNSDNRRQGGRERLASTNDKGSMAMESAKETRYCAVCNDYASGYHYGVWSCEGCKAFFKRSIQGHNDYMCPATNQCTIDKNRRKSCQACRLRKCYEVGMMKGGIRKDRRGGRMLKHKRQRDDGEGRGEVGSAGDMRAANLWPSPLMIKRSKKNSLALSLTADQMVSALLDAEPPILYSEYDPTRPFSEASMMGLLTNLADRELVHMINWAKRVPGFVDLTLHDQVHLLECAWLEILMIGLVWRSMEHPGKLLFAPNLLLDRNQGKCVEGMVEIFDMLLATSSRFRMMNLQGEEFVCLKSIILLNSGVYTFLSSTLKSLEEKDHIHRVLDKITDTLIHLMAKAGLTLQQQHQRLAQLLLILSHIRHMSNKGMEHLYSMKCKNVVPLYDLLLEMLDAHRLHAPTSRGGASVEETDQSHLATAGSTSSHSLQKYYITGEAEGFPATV
Summary of the method: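 ER-alpha-UAS-bla GripTite HEK293 cells, 5000/well in 2% charcoal/dextran-stripped FBS medium, treated with compound titrations 18 h at 37 C. CCF4 beta-lactamase read by fluorescence after 2 h RT; normalised to 20 nM 17-beta-estradiol (100%) and DMSO (0%), Hill fit for EC50 and efficacy.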

[8] = biological target: DNA dC->dU-editing enzyme APOBEC-3G (Homo sapiens) (UniProt Q9HC16); assay: qHTS for inhibitors of Vif-A3G interactions: Validation (AID 588379)
Chain of DNA dC->dU-editing enzyme APOBEC-3G (Homo sapiens) (Q9HC16 whole entry, looked up): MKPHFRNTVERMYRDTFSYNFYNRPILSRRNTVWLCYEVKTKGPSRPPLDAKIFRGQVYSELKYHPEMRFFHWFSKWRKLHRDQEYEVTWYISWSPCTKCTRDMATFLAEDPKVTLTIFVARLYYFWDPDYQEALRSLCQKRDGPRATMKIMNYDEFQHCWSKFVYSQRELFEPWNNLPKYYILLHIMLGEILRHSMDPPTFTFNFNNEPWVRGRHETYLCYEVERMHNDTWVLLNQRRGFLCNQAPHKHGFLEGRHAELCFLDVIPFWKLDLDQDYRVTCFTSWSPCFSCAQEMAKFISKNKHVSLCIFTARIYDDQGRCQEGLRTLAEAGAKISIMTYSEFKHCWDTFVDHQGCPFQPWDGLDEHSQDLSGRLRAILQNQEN
Summary of the method: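 HeLa cells stably expressing Vif and A3G-eYFP, 700 cells/well, incubated overnight at 37 deg C, then exposed to compound overnight at 37 deg C. Inhibition of Vif-mediated degradation read as increased yellow fluorescence (Ex 488/Em 500-530) by laser-scanning cytometry.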

Measured: Potency

CC(CCc1ccc(O)cc1)NCCc1ccc(O)c(O)c1 (stereo not given)
inactive: [1] | [2] | [3]

Clc1ccccc1C(c1ccccc1)(c1ccccc1)n1ccnc1
active: [5] 25.1 µM
inactive: [1] | [4] | [2]

O=C1Cc2cc(CCN3CCN(c4nsc5ccccc45)CC3)c(Cl)cc2N1
inactive: [1] | [2]

COc1cc2nc(N3CCN(C(=O)C4COc5ccccc5O4)CC3)nc(N)c2cc1OC (stereo not given)
inactive: [1] | [4] | [2] | [5]

NS(=O)(=O)c1cc2c(cc1Cl)NCNS2(=O)=O
not listed: [3] | [8]
inactive: all other assays above

O=C(C1CCCCC1)N1CC(=O)N2CCc3ccccc3C2C1 (stereo not given)
inactive: [1] | [2] | [3] | [6] | [5]

Cc1ccc(C(=O)Nc2ccc(S(=O)(=O)O)c3cc(S(=O)(=O)O)cc(S(=O)(=O)O)c23)cc1NC(=O)c1cccc(NC(=O)Nc2cccc(C(=O)Nc3cc(C(=O)Nc4ccc(S(=O)(=O)O)c5cc(S(=O)(=O)O)cc(S(=O)(=O)O)c45)ccc3C)c2)c1
inactive: [2] | [6] | [5] | [8]
active: [1] 0.426 µM | [4] 2.69 µM

COC(=O)Nc1nc2ccc(C(=O)c3cccs3)cc2[nH]1
inactive: [1] | [4] | [2] | [5] | [8]

CC#C[C@]1(O)CC[C@H]2[C@@H]3CCC4=CC(=O)CCC4=C3[C@@H](c3ccc(N(C)C)cc3)C[C@@]21C
inactive: [1] | [2] | [3]

O=C(CCCN1CCC(O)(c2ccc(Cl)cc2)CC1)c1ccc(F)cc1
not listed: [4] | [7]
inactive: all other assays above

CC(C)NCC(O)c1ccc(O)c(O)c1 (stereo not given)
inactive: [1] | [4] | [5]

CN1CCC(=C2c3ccccc3CC(=O)c3sccc32)CC1
inactive: [1] | [4] | [2] | [6] | [8]

COc1ccc2[nH]cc(CCNC(C)=O)c2c1
not listed: [3]
inactive: all other assays above

COc1ccccc1N1CCN(CC(O)COc2cccc3ccccc23)CC1 (stereo not given)
inactive: [1] | [2]

CCN1CCCC1CNC(=O)c1cc(S(=O)(=O)CC)c(N)cc1OC (stereo not given)
inactive: [1] | [2] | [3] | [6] | [5]

Cc1cc(C(C)(C)C)c(O)c(C)c1CC1=NCCN1
inactive: [1] | [2] | [3] | [6] | [8]

COc1ccc(CCN(C)CCCC(C#N)(c2ccc(OC)c(OC)c2)C(C)C)cc1OC (stereo not given)
inactive: [1] | [4] | [2] | [8]

O=C(c1ccc(F)cc1)C1CCN(CCn2c(=O)[nH]c3ccccc3c2=O)CC1
not listed: [4] | [7]
inactive: all other assays above

COc1cc2nc(N(C)CCCNC(=O)C3CCCO3)nc(N)c2cc1OC (stereo not given)
inactive: [1] | [2] | [3] | [6] | [5]

C[C@](N)(Cc1ccc(O)c(O)c1)C(=O)O
inactive: [1] | [3] | [8]
active: [4] 2.13 µM

Nc1nc2c(ncn2COC(CO)CO)c(=O)[nH]1
inactive: [1] | [2] | [3] | [6] | [5]

O=C1N(c2ccccc2)c2ccccc2C1(Cc1ccncc1)Cc1ccncc1
inactive: [1] | [2] | [3] | [6] | [8]

CC(C)Cc1ccc(C(C)C(=O)O)cc1 (stereo not given)
not listed: [4] | [8]
inactive: all other assays above

CCOC(=O)C(C)(C)Oc1ccc(Cl)cc1
inactive: [1] | [2] | [3] | [6] | [5]

Nc1ccn([C@H]2CC[C@@H](CO)O2)c(=O)n1
not listed: [3]
inactive: all other assays above

CC12CC3CC(C)(C1)CC(N)(C3)C2
inactive: [1] | [2] | [3] | [6] | [5]

NCCS(=O)(=O)O
not listed: [3]
inactive: all other assays above
